Three molecules from PubChem BioAssay (EPA / NIEHS) can be followed below.

“And” between values parts separate entries of the source, which are not always exact repeats. Equal entries are not always repeated. Inconclusive results are not listed. More than one record can exist for a structure, and the calls need not agree. The source made the active and inactive calls. Rule for the calls, unless noted: active = hit-call score of the fitted dose curve at least 0.9, where 1 is the maximum; inconclusive = response in the unintended direction; inactive = score below 0.9.

Read-out in assay [1]: solute carrier (SLCO1B1), SLCO1B1 (gene 10599)
Kind of assay: LTEA_HepaRG_SLCO1B1: Life Technologies and Expression Analysis (LTEA) Assay for solute carrier (SLCO1B1) using HepaRG (AID 2283530; active = hit-call score of the fitted dose curve at least 0.9, where 1 is the maximum; inactive = score below 0.9). The conditions noted are these: mRNA level, 48 h; actives raise or lower the signal. Summed up:
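Gain or loss of SLCO1B1 mRNA is fitted against the 0.5% DMSO vehicle in human HepaRG liver cells treated 48 h at up to 100 uM in half-log steps. Expression comes from qRT-PCR normalized to endogenous controls.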

Read-out in assay [2]: sulfotransferase 2A1 (SULT2A1), SULT2A1 (gene 6822)
The assay is described as follows: LTEA_HepaRG_SULT2A1: Life Technologies and Expression Analysis (LTEA) Assay for sulfotransferase 2A1 (SULT2A1) using HepaRG (AID 2283531; active = hit-call score of the fitted dose curve at least 0.9, where 1 is the maximum; inactive = score below 0.9). The conditions noted are these: mRNA level, 48 h; actives raise or lower the signal. Summed up: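 Cells were plated and cultured 48 h, switched to serum-free induction medium, then dosed in duplicate for 48 h (8 concentrations, max 100 uM). RNA was isolated and SULT2A1 expression measured by qRT-PCR; gain or loss of signal fitted relative to DMSO.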

Read-out in assay [3]: Transforming Growth Factor (TGFA), TGFA (gene 7039)
Kind of assay: LTEA_HepaRG_TGFA: Life Technologies and Expression Analysis (LTEA) Assay for Transforming Growth Factor (TGFA) using HepaRG (AID 2283532; active = hit-call score of the fitted dose curve at least 0.9, where 1 is the maximum; inactive = score below 0.9). The conditions noted are these: mRNA level, 48 h; actives raise or lower the signal. Summed up: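 Differentiated HepaRG cells exposed 48 hours in serum-free induction medium, 0.5% DMSO vehicle, 8-point half-log series from 100 uM, in duplicate. TGFA mRNA by TaqMan qRT-PCR, normalised to ACTB, GAPDH, POLR2A; bidirectional fit versus DMSO.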

Read-out in a further assay: TIMP1, TIMP1 (gene 7076)
Kind of assay: LTEA_HepaRG_TIMP1: Life Technologies and Expression Analysis (LTEA) Assay for TIMP1 using HepaRG (AID 2283534; active = hit-call score of the fitted dose curve at least 0.9, where 1 is the maximum; inactive = score below 0.9;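 note: TaqMan qRT-PCR signal normalized to ACTB GAPDH and POLR2A housekeeping genes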). The conditions noted are these: mRNA level, 48 h; actives raise or lower the signal. Summed up:
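We dosed human liver HepaRG cultures for 48 hours with up to 100 uM test chemical and measured TIMP1 expression by qRT-PCR. Activity in either direction is fitted relative to the 0.5% DMSO vehicle.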

Read-out in assay [4]: Tumor necrosis factor receptor 1 (TNFRSF1A), TNFRSF1A (gene 7132)
The assay is described as follows: LTEA_HepaRG_TNFRSF1A: Life Technologies and Expression Analysis (LTEA) Assay for Tumor necrosis factor receptor 1 (TNFRSF1A) using HepaRG (AID 2283535; active = hit-call score of the fitted dose curve at least 0.9, where 1 is the maximum; inactive = score below 0.9). The conditions noted are these: mRNA level, 48 h; actives raise or lower the signal. Summed up: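 Expression of TNFRSF1A in human HepaRG liver cells was measured by qRT-PCR 48 h after chemical dosing (maximum 100 uM). Bidirectional curve fitting used 0.5% DMSO as baseline.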

Read-out in assay [5]: Thyroid Hormone Responsive (THRSP), THRSP (gene 7069)
Kind of assay: LTEA_HepaRG_THRSP: Life Technologies and Expression Analysis (LTEA) Assay for Thyroid Hormone Responsive (THRSP) using HepaRG (AID 2283536; active = hit-call score of the fitted dose curve at least 0.9, where 1 is the maximum; inactive = score below 0.9). The conditions noted are these: mRNA level, 48 h; actives raise or lower the signal. Summed up:
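Differentiated HepaRG cells treated 48 h in serum-free induction medium with 8 half-log concentrations up to 100 uM (0.5% DMSO), duplicates. THRSP mRNA by TaqMan qRT-PCR normalised to ACTB, GAPDH, POLR2A; bidirectional fit versus DMSO.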

Read-out in assay [6]: Cellular tumor antigen p53 (Homo sapiens) (UniProt P04637)
The assay is described as follows: LTEA_HepaRG_TP53: Life Technologies and Expression Analysis (LTEA) Assay for Tumor Protein P53 (TP53) using HepaRG (AID 2283537; active = hit-call score of the fitted dose curve at least 0.9, where 1 is the maximum; inactive = score below 0.9). The conditions noted are these: mRNA level, 48 h; actives raise or lower the signal. Summed up:
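TP53 transcript measured by qRT-PCR, normalized to three housekeeping genes, after 48 h treatment of human HepaRG cultures with chemicals from 100 uM downward in half-log steps (0.5% DMSO vehicle, serum-free induction medium). Up- or down-regulation fitted against DMSO.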

Read-out in assay [7]: UDP glucuronosyltransferase (UGT1A1), UGT1A1 (gene 54658)
The assay is described as follows: LTEA_HepaRG_UGT1A1: Life Technologies and Expression Analysis (LTEA) Assay for UDP glucuronosyltransferase (UGT1A1) using HepaRG (AID 2283538; active = hit-call score of the fitted dose curve at least 0.9, where 1 is the maximum; inactive = score below 0.9). The conditions noted are these: mRNA level, 48 h; actives raise or lower the signal. Summed up:
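HepaRG cells, 0.5% DMSO vehicle, 48 h exposure in serum-free induction medium to 8-point half-log series topping at 100 uM, in duplicate. UGT1A1 mRNA by Fluidigm qRT-PCR, normalized to ACTB/GAPDH/POLR2A; bidirectional fit versus DMSO.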

Read-out in assay [8]: UDP glucuronosyltransferase (UGT1A6), UGT1A6 (gene 54578)
Kind of assay: LTEA_HepaRG_UGT1A6: Life Technologies and Expression Analysis (LTEA) Assay for UDP glucuronosyltransferase (UGT1A6) using HepaRG (AID 2283539; active = hit-call score of the fitted dose curve at least 0.9, where 1 is the maximum; inactive = score below 0.9). The conditions noted are these: mRNA level, 48 h; actives raise or lower the signal. Summed up: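 Endpoint is UGT1A6 transcript induction or loss in a human liver cell line, quantified by TaqMan qRT-PCR 48 h after dosing. Concentrations ran from 100 uM downward in half-log steps in 0.5% DMSO; activity was fitted in both directions versus vehicle.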

Read-out in assay [9]: X-box binding protein 1 (XBP1), XBP1 (gene 7494)
Kind of assay: LTEA_HepaRG_XBP1: Life Technologies and Expression Analysis (LTEA) Assay for X-box binding protein 1 (XBP1) using HepaRG (AID 2283540; active = hit-call score of the fitted dose curve at least 0.9, where 1 is the maximum; inactive = score below 0.9). The conditions noted are these: mRNA level, 48 h; actives raise or lower the signal. Summed up: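 Human HepaRG monolayers receive test chemical for 48 h across an eight-point half-log series starting at 100 uM. XBP1 mRNA gain or loss is scored against DMSO by qRT-PCR.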

Assay [10] is described as follows: LTEA_HepaRG_LDH_cytotoxicity: Cytotoxicity Assessment in the Life Technologies and Expression Analysis (LTEA) Assay (AID 2283563). Summed up:
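Human HepaRG hepatic cells are treated with test chemicals for 48 h at up to 100 uM in 0.5% DMSO. Cytotoxicity is scored from medium LDH against the vehicle control.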

A short description of assay [11]: ATG_XTT_Cytotoxicity: Cytotoxicity Assessment in the Attagene TRANS-FACTORIAL HepG2 Assay (AID 2283584).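 For AC50: XTT signal for cell number as viability in transfected HepG2 cells; cells exposed to compound for 24 h before reading; active means loss of viability signal versus DMSO baseline.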 Summed up: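 Transfect HepG2 with GAL4-UAS reporter units, dose compound, incubate 24 h, then measure viable cell number by XTT. Fit concentration response against DMSO baseline.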
Assay [12] in a line: TOX21_p53_BLA_p2_viability: Viability Assessment in the Tox21 HCT-116 p53 Agonism Beta-lactamase Assay, Phase 2 (AID 2283591).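 Note: actives lower the ATP signal meaning cytotoxicity.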 Summed up: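 HCT116 p53-bla cells, 4000/well, dosed after 5 h plating (217-fold dilution of DMSO stocks) and incubated 16 h at 37C. Viability taken as cellular ATP by CellTiter-Glo luminescence after 30 min RT; signal loss marks cytotoxicity.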
Assay [13] addresses Cellular tumor antigen p53 (Homo sapiens) (UniProt P04637). Kind of assay: TOX21_p53_BLA_p2_ratio: Tox21 HCT-116 p53 Agonism Beta-lactamase Assay, Ratio, Phase 2 (AID 2283592). Summed up:
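An inducible beta-lactamase reporter in HCT116 cells signals p53 pathway activation. After 16 h chemical exposure at 37C, cells load CCF4-AM substrate for 2 h at room temperature; activity is the cleaved/uncleaved emission ratio relative to DMSO.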

Assay [14] in a line: TOX21_p53_BLA_p3_viability: Viability Assessment in the Tox21 HCT-116 p53 Agonism Beta-lactamase Assay, Phase 3 (AID 2283593).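 Note: cells exposed to compound for 16 h before reading.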 Summed up:
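HCT116 cells, 4000/well, dosed 5 h after plating by pin transfer (217-fold dilution from DMSO stock) and incubated 16 h at 37C, 5% CO2. Viability read as ATP luminescence with CellTiter-Glo after 30 min at room temperature.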

In assay [15] the target is Cellular tumor antigen p53 (Homo sapiens) (UniProt P04637). Kind of assay: TOX21_p53_BLA_p3_ratio: Tox21 HCT-116 p53 Agonism Beta-lactamase Assay, Ratio, Phase 3 (AID 2283596). Summed up: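 HCT116 p53-bla cells (4000/well) given compound in DMSO (217-fold dilution) after 5 h, incubated 16 h at 37C. CCF4-AM substrate 2 h at room temperature; 460/530 nm emission ratio, gain fitted against DMSO.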
Chain of Cellular tumor antigen p53 (Homo sapiens) (P04637 whole entry, looked up): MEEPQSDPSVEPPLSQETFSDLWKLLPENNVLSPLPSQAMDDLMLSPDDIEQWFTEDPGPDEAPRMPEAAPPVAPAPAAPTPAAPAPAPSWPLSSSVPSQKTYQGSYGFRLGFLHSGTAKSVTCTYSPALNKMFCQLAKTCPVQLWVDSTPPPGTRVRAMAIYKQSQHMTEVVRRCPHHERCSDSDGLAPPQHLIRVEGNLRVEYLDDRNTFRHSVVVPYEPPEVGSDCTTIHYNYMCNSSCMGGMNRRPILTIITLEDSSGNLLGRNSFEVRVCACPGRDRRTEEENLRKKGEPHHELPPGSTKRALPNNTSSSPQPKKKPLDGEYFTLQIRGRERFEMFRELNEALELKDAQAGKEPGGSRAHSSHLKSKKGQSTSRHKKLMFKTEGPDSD

Assay [16] is described as follows: TOX21_p53_BLA_p4_viability: Viability Assessment in the Tox21 HCT-116 p53 Agonism Beta-lactamase Assay, Phase 4 (AID 2283597).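 Note: hits lower the luminescence signal meaning cytotoxicity.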 Summed up:
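Compound exposure of HCT116 cells lasts 16 h at 37C, 5% CO2, with DMSO stocks diluted 217-fold. Cellular ATP is then quantified by CellTiter-Glo luminescence after 30 min at room temperature.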

The target of assay [17] is Cellular tumor antigen p53 (Homo sapiens) (UniProt P04637). Kind of assay: TOX21_p53_BLA_p5_ratio: Tox21 HCT-116 p53 Agonism Beta-lactamase Assay, Ratio, Phase 5 (AID 2283599). Summed up:
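HCT-116 p53-bla cells (4000/well) plated 5 h, dosed with compound (217-fold DMSO dilution) for 16 h at 37 C; CCF4-AM substrate 2 h at room temperature. Activity is the 460/530 nm emission ratio (405 nm excitation), fitted in gain-of-signal direction versus DMSO.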

Assay [18] is described as follows: TOX21_p53_BLA_p5_viability: Viability Assessment in the Tox21 HCT-116 p53 Agonism Beta-lactamase Assay, Phase 5 (AID 2283600). Summed up: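 Counter-readout for cytotoxicity: ATP-dependent luminescence from CellTiter-Glo, read in the beta-lactamase wells after 30 min at RT, following a 16 h compound exposure at 37C.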

With `CC(C)(C)OOC(C)(C)C`, the outcome in [1] is “inactive”; in assay [2], “inactive”; in assay [3], “inactive”; in the assay with TIMP1, TIMP1 (gene 7076), “inactive”; in assay [4] it was “inactive”; in assay [5], “inactive”. For the same molecule, the result in assay [6], in [7], in [8], in assay [9], in [10] and in [11] was inactive. The outcome in assay [12], in assay [13], in [14], in [15], in [16] and in assay [17] was inactive. Besides, in assay [18], the result was inactive.
As to `c1cc2c3c(cccc3c1)CC2`, the outcome in assay [1] is “inactive”; in [2], “inactive”; in assay [3] it was “inactive”; with TIMP1, TIMP1 (gene 7076), “inactive”; in assay [4] it was “inactive”; in assay [5] it was “inactive”. For the same molecule, the call in assay [6], in assay [7], in assay [8], in assay [9], in assay [10] and in [12] was inactive. Moreover, the outcome in assay [15], in [16], in assay [17] and in assay [18] was inactive.
On to `ClC1=C(Cl)C2(Cl)C3C(Cl)C(Cl)CC3C1(Cl)C2(Cl)Cl` (centres undefined), for which the outcome in [1] was “inactive”; in assay [2] it was “inactive”; in [3] it was “inactive”; in the assay with TIMP1, TIMP1 (gene 7076), “inactive”; in [4] it was “inactive”; in assay [5], “inactive”. The molecule was classed as inactive in [6], in assay [8], in assay [9], in assay [10], in assay [14] and in assay [15]. Besides, the molecule was called inactive in [16], in [17] and in assay [18]. Also, the AC50 (as a rule, the midpoint of the concentration-response curve, whichever way the signal moves) in assay [7] is 2.81 µM (active); in [11] it was 157 µM (active); in assay [12] it was 50.8 µM (active) and 46 µM (active); in [13] it was 61.5 µM (active) and 80.2 µM (active); in [14], 55.6 µM (active); in [15], 86.1 µM (active). In addition, the AC50 is 64.1 µM (active) in assay [16], 86.4 µM (active) in assay [17] and 46.1 µM (active) in assay [18].
